Assay results reported in PMC5540273 (PLoS ONE, 2017).
Read-outs that look alike come from different tables or passages of the source.

Experiments:
CSNK1G1 = conditions: concentration: 1 μM,replicates: in singlicate; n = 1
CSNK1G2 = conditions: concentration: 1 μM,replicates: in singlicate; n = 1
CSNK1G3 = conditions: concentration: 1 μM,replicates: in singlicate; n = 1
CSNK2A1 = conditions: n = 1
CSNK2A2 = conditions: n = 1
CTK = system: T1, CTK; conditions: concentration: 1 μM,replicates: in singlicate; n = 1
T1 construct: gene MATK

DAPK1 = conditions: concentration: 1 μM,replicates: in singlicate; n = 1
DAPK2 = conditions: concentration: 1 μM,replicates: in singlicate; n = 1
DAPK3 = conditions: concentration: 1 μM,replicates: in singlicate; n = 1
DCAMKL1 = system: T2, DCAMKL1; conditions: concentration: 1 μM,replicates: in singlicate; n = 1
T2 construct: gene DCLK1

DCAMKL2 = system: T3, DCAMKL2; conditions: concentration: 1 μM,replicates: in singlicate; n = 1
T3 construct: gene DCLK2

DCAMKL3 = system: T4, DCAMKL3; conditions: concentration: 1 μM,replicates: in singlicate; n = 1
T4 construct: gene DCLK3

DDR1 = conditions: concentration: 1 μM,replicates: in singlicate; n = 1
DDR2 = conditions: concentration: 1 μM,replicates: in singlicate; n = 1
DLK = system: T5, DLK; conditions: concentration: 1 μM,replicates: in singlicate; n = 1
T5 construct: gene MAP3K12

DMPK2 = system: T6, DMPK2; conditions: concentration: 1 μM,replicates: in singlicate; n = 1
T6 construct: gene CDC42BPG

DMPK = conditions: concentration: 1 μM,replicates: in singlicate; n = 1
DRAK1 = system: T7, DRAK1; conditions: concentration: 1 μM,replicates: in singlicate; n = 1
T7 construct: gene STK17A

DRAK2 = system: T8, DRAK2; conditions: concentration: 1 μM,replicates: in singlicate; n = 1
T8 construct: gene STK17B

DYRK1A = conditions: concentration: 1 μM,replicates: in singlicate; n = 1
[1] = concentration: 1 μM,replicates: in singlicate
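Further: KINOMEscan kinase panel screen.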

## CN1CCN(CCNc2nc3cc(Oc4ccc(NC(=O)Nc5cc(C(F)(F)F)ccc5F)cc4)ccc3[nH]2)CC1.Cl.Cl [GW768504]
CSNK1G1
  %Inh: 0%
CSNK1G2
  %Inh: 0%
CSNK1G3
  %Inh: 0%
CSNK2A1; [1]
  %Inh: 0%
CSNK2A2; [1]
  %Inh: 7%
CTK
  %Inh: 0%
DAPK1
  %Inh: 0%
DAPK2
  %Inh: 0%
DAPK3
  %Inh: 0%
DCAMKL1
  %Inh: 34%
DCAMKL2
  %Inh: 10%
DCAMKL3
  %Inh: 0%
DDR1
  %Inh: 96.9%
DDR2
  %Inh: 99.2%
DLK
  %Inh: 0%
DMPK2
  %Inh: 10%
DMPK
  %Inh: 0%
DRAK1
  %Inh: 0%
DRAK2
  %Inh: 17%
DYRK1A
  %Inh: 0%

## C[C@@H]1CNc2c(sc3ccc4nc(-c5ccncc5)ccc4c23)C(=O)N1
CSNK1G1
  %Inh: 16%
CSNK1G2
  %Inh: 15%
CSNK1G3
  %Inh: 21%
CSNK2A1; [1]
  %Inh: 38%
CSNK2A2; [1]
  %Inh: 0%
CTK
  %Inh: 0%
DAPK1
  %Inh: 30%
DAPK2
  %Inh: 24%
DAPK3
  %Inh: 13%
DCAMKL1
  %Inh: 4%
DCAMKL2
  %Inh: 0%
DCAMKL3
  %Inh: 55%
DDR1
  %Inh: 0%
DDR2
  %Inh: 0%
DLK
  %Inh: 0%
DMPK2
  %Inh: 0%
DMPK
  %Inh: 27%
DRAK1
  %Inh: 99%
DRAK2
  %Inh: 98.3%
DYRK1A
  %Inh: 99.7%

## COc1cccc(OC)c1C(=O)Nc1cccc(-c2nn3ccccc3c2-c2ccnc(Nc3cccc(F)c3)n2)c1 [GSK361065]
CSNK1G1
  %Inh: 14%
CSNK1G2
  %Inh: 17%
CSNK1G3
  %Inh: 3%
CSNK2A1; 1 µM
  %Inh: 0%
CSNK2A2; 1 µM
  %Inh: 23%
CTK
  %Inh: 21%
DAPK1
  %Inh: 10%
DAPK2
  %Inh: 6%
DAPK3
  %Inh: 0%
DCAMKL1
  %Inh: 16%
DCAMKL2
  %Inh: 0%
DCAMKL3
  %Inh: 16%
DDR1
  %Inh: 99.3%
DDR2
  %Inh: 57%
DLK
  %Inh: 0%
DMPK2
  %Inh: 84%
DMPK
  %Inh: 2%
DRAK1
  %Inh: 12%
DRAK2
  %Inh: 12%
DYRK1A
  %Inh: 0%

## COC(=O)c1cccc(NC(=O)NC2CCN(c3ccnc(NCc4ccc(F)cc4)n3)CC2)c1 [GSK1379860]
CSNK1G1
  %Inh: 0%
CSNK1G2
  %Inh: 0%
CSNK1G3
  %Inh: 9%
CSNK2A1; [1]
  %Inh: 7%
CSNK2A2; [1]
  %Inh: 0%
CTK
  %Inh: 1%
DAPK1
  %Inh: 0%
DAPK2
  %Inh: 0%
DAPK3
  %Inh: 3%
DCAMKL1
  %Inh: 0%
DCAMKL2
  %Inh: 18%
DCAMKL3
  %Inh: 3%
DDR1
  %Inh: 18%
DDR2
  %Inh: 0%
DLK
  %Inh: 17%
DMPK2
  %Inh: 12%
DMPK
  %Inh: 0%
DRAK1
  %Inh: 0%
DRAK2
  %Inh: 34%
DYRK1A
  %Inh: 18%

## Cc1n[nH]c2cc(Nc3ccnc(Nc4cccc(CN5CCOCC5)c4)n3)ccc12 [GW682569]
CSNK1G1
  %Inh: 0%
CSNK1G2
  %Inh: 0%
CSNK1G3
  %Inh: 22%
CSNK2A1; [1]
  %Inh: 31%
CSNK2A2; [1]
  %Inh: 27%
CTK
  %Inh: 0%
DAPK1
  %Inh: 58%
DAPK2
  %Inh: 25%
DAPK3
  %Inh: 68%
DCAMKL1
  %Inh: 4%
DCAMKL2
  %Inh: 0%
DCAMKL3
  %Inh: 0%
DDR1
  %Inh: 70%
DDR2
  %Inh: 55%
DLK
  %Inh: 52%
DMPK2
  %Inh: 0%
DMPK
  %Inh: 0%
DRAK1
  %Inh: 53%
DRAK2
  %Inh: 16%
DYRK1A
  %Inh: 2%

## Cn1ccc2ncnc(Oc3ccc(NC(=O)Nc4cncc(C(F)(F)F)c4)c(Cl)c3)c21
CSNK1G1
  %Inh: 0%
CSNK1G2
  %Inh: 5%
CSNK1G3
  %Inh: 0%
CSNK2A1; [1]
  %Inh: 0%
CSNK2A2; [1]
  %Inh: 0%
CTK
  %Inh: 0%
DAPK1
  %Inh: 0%
DAPK2
  %Inh: 0%
DAPK3
  %Inh: 0%
DCAMKL1
  %Inh: 0%
DCAMKL2
  %Inh: 0%
DCAMKL3
  %Inh: 0%
DDR1
  %Inh: 100%
DDR2
  %Inh: 99.9%
DLK
  %Inh: 0%
DMPK2
  %Inh: 0%
DMPK
  %Inh: 0%
DRAK1
  %Inh: 0%
DRAK2
  %Inh: 0%
DYRK1A
  %Inh: 0%

## CN(c1ccccc1CNc1nc(Nc2ccc3c(c2)CC(=O)N3)ncc1C(F)(F)F)S(C)(=O)=O
CSNK1G1
  %Inh: 0%
CSNK1G2
  %Inh: 0%
CSNK1G3
  %Inh: 13%
CSNK2A1; [1]
  %Inh: 70%
CSNK2A2; [1]
  %Inh: 92.7%
CTK
  %Inh: 0%
DAPK1
  %Inh: 4%
DAPK2
  %Inh: 24%
DAPK3
  %Inh: 28%
DCAMKL1
  %Inh: 21%
DCAMKL2
  %Inh: 0%
DCAMKL3
  %Inh: 94.8%
DDR1
  %Inh: 12%
DDR2
  %Inh: 0%
DLK
  %Inh: 19%
DMPK2
  %Inh: 0%
DMPK
  %Inh: 25%
DRAK1
  %Inh: 96.5%
DRAK2
  %Inh: 98.4%
DYRK1A
  %Inh: 28%

## Cc1ccn2nc(-c3ccc(F)cc3)c(-c3ccncc3)c2c1.Cl [GW457859]
CSNK1G1
  %Inh: 29%
CSNK1G2
  %Inh: 12%
CSNK1G3
  %Inh: 31%
CSNK2A1; [1]
  %Inh: 0%
CSNK2A2; [1]
  %Inh: 14%
CTK
  %Inh: 0%
DAPK1
  %Inh: 15%
DAPK2
  %Inh: 6%
DAPK3
  %Inh: 0%
DCAMKL1
  %Inh: 10%
DCAMKL2
  %Inh: 0%
DCAMKL3
  %Inh: 0%
DDR1
  %Inh: 75%
DDR2
  %Inh: 82%
DLK
  %Inh: 44%
DMPK2
  %Inh: 75%
DMPK
  %Inh: 0%
DRAK1
  %Inh: 2%
DRAK2
  %Inh: 0%
DYRK1A
  %Inh: 0%

## Cn1cc(-c2cccc3c(N)c(C(N)=O)nnc23)cn1
CSNK1G1
  %Inh: 13%
CSNK1G2
  %Inh: 7%
CSNK1G3
  %Inh: 10%
CSNK2A1; [1]
  %Inh: 26%
CSNK2A2; [1]
  %Inh: 33%
CTK
  %Inh: 32%
DAPK1
  %Inh: 3%
DAPK2
  %Inh: 16%
DAPK3
  %Inh: 5%
DCAMKL1
  %Inh: 7%
DCAMKL2
  %Inh: 13%
DCAMKL3
  %Inh: 23%
DDR1
  %Inh: 0%
DDR2
  %Inh: 0%
DLK
  %Inh: 27%
DMPK2
  %Inh: 7%
DMPK
  %Inh: 0%
DRAK1
  %Inh: 79%
DRAK2
  %Inh: 12%
DYRK1A
  %Inh: 56%
